# In the library only some 1.7% were active in any assay of this set; here they are far more common.
# KCNH2 3.1 inh: KCNH2 3.1 (human) potassium channel inhibition; U2OS KCNH2 3.1, thallium flux FluxOr; hits give low values; activity change, % (tested at about 1.8 µM); hit rate 0.95% among 340,000;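 active = maximum activity change below -70%; inconclusive = maximum activity change from -70% to -50%; inactive = maximum activity change above -50%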;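 note: thallium influx rate constant from kinetic fluorescence after stimulation buffer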
#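 Normalized rate constant (relative to positive and negative DMSO controls) derived from a 2 min kinetic fluorescence read after stimulation; U2OS cells expressing the 3.1 isoform via virus at 1.77 x 10^8 /mL.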
# USP1 inh: blocks the human USP1/UAF1 deubiquitinase complex; recombinant USP1/UAF1, Ub-Rhodamine cleavage fluorescence; Potency, µM (highest dose often 57.1 µM), inactives show at the highest dose activity change, negative = inhibition, usual class: inhibitors; hit rate 0.23% among 390,000; active = well fitted inhibition curve with a large enough effect; inconclusive = small, poorly fitted or top-dose-only effect; inactive = no such curve, though single readings can be large or run the other way; note: potency is the fitted concentration of half-maximal effect; nearly all actives have a fitted effect of over 60% in size
# Target sequence (O94782 whole entry, looked up): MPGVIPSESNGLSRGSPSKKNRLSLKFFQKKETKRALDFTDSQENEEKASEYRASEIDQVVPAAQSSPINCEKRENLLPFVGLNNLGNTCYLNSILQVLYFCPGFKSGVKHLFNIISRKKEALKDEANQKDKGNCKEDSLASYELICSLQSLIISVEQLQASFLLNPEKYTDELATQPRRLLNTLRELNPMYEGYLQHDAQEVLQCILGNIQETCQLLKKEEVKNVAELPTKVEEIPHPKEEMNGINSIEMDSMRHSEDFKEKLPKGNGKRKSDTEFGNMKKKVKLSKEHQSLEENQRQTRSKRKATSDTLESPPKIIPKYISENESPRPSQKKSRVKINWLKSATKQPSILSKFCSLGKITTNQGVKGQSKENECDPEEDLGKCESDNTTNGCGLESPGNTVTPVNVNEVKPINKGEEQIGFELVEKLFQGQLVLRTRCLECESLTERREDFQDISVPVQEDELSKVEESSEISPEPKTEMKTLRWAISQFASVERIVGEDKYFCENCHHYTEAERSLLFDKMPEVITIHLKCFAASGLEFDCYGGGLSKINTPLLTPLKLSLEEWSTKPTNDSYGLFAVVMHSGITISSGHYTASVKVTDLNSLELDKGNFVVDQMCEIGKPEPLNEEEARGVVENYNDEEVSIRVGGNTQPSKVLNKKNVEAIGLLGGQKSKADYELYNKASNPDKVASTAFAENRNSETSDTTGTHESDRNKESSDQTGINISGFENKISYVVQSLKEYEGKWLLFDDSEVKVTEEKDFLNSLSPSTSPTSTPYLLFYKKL
#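 USP1/UAF1 complex at 1 nM was preincubated with compound for 15 min at room temperature, then Ub-Rho substrate (150nM final) was added. Fluorescence (480/540 nm) was read kinetically, 6 reads every 60 seconds.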
# KCNH2 WT inh: KCNH2 (human, wildtype) channel inhibition. Q12809. U2OS, BacMam KCNH2, thallium flux FluxOr; hits give low values. activity change, % at 1.84 µM. hit rate 0.37% among 340,000. AID 720551;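 active = maximum activity change below -70%; inconclusive = maximum activity change between -70% and -50%; inactive = maximum activity change above -50%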
#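 U2OS cells transduced with wild-type KCNH2 virus are loaded with FluxOr dye for 45 min, and thallium flux is measured in kinetic reads before and after stimulation buffer. Rate constants are normalized to DMSO controls.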
# Giardia killer: Giardia lamblia killing; Giardia lamblia trophozoite viability; activity change, % at 7.66 µM, hits read low; hit rate 0.15% among 340,000; AID 540267; in the data active = activity change below about -80%; inconclusive = between about -30% and that limit;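 note: parasites exposed to compound for two days anaerobically before the ATP read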
#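 Luminescence from cellular ATP indicates surviving trophozoites (100 cells/well) following 48 hrs anaerobic compound treatment at 37 deg C; signal develops 15-30 min at room temperature.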
# Coupling enz: inhibits coupling enzyme system, counter-screen for aldolase hits. coupling enzyme system counterscreen, AmpLite Red fluorescence. activity change, negative = inhibition, % at 58.2 µM, hits read low. hit rate 0.67% among 290,000; in the data active = activity change below about -30%
#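 Counterscreen of the coupled detection system alone, without aldolase: glyceraldehyde-3-phosphate coupling enzymes plus AmpLite Red readout. Compounds at 57.5 uM final, 10 min RT preincubation, 20 min RT reaction, fluorescence 525/598 nm.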
# An asterisk follows results filed as active; ? = inconclusive; / = not tested or not shown. % is set by controls: 0 for no effect and ±100 for the full control effect.
SMILES,KCNH2 3.1 inh,USP1 inh,KCNH2 WT inh,Giardia killer,Coupling enz
COCCNC(=O)COc1ncnc2scc(-c3ccc(F)cc3)c12,-112*,-19%,-16,4,0
O=C(Nc1ccc(Cl)cc1)N1CCC(c2ccccc2)C1 (configuration not stated),3,-2%,7,12,-5
Nc1ccc2nc3c(=O)n(C4CCCCC4)c(=O)[nH]c3nc2c1,-4,102%,-7,16,-15
CN(Cc1ccccc1O)CC1CCCN(CCc2ccc(Cl)cc2)C1 (configuration not stated),-86*,-2%,1,15,2
Cc1ccc(NCc2ccccc2-c2nnc(-c3ccccc3Cl)o2)c(C)c1,/,-12%,/,/,/
CC(=O)Nc1ccc(S(=O)(=O)N2CCC(C(=O)NCCc3c[nH]c4ccccc34)CC2)cc1,-133*,-19%,-10,24,-1
COc1ccc(N2CC(NC(=O)COc3ccccc3F)CC2=O)cc1OC (configuration not stated),/,-7%,/,/,/
O=C1OC2(c3ccc(O)cc3Oc3cc(O)ccc32)c2ccccc21,/,/,/,/,8
CC(C)(C)CNc1nc(C#N)nc(Nc2ccccc2)n1,/,/,/,/,2
CC(=O)Nc1ccc(OCC(O)Cn2cccn2)cc1 (configuration not stated),-201*,-12%,-1,-1,0
CCc1ccc(NC(=O)Cn2c(=O)c3cc(Cl)ccc3n3nncc23)cc1,/,-15%,/,/,/
COc1cc(C2NC(=O)NC(O)(C(F)(F)F)C2C(C)=O)cc(OC)c1OC (configuration not stated),-3,-14%,-186*,-13,2
CCn1ncc(C(=O)Nc2ccc(F)cc2)c1C,3,-20%,3,5,/
COCCn1c(SCC(=O)NCc2ccc3c(c2)OCO3)nnc1-c1c[nH]c2ccccc12,-215*,-15%,-149*,19,0
N#Cc1ccc(OCC(O)CN2CCN(C(c3ccccc3)c3ccccc3)CC2)cc1 (configuration not stated),-100*,-24%,-84*,5,-1
CCC(C)NC(=O)Cn1c(=O)n(-c2cc(OC)cc(OC)c2)c(=O)c2ccccc21 (configuration not stated),/,-17%,/,/,/
Cc1ccc(C(=O)Nc2nc3ccccc3[nH]2)cc1,-10,-11%,-10,-92*,-3
COc1cc(OC)c(NC2=CC(=O)C(=O)c3ccccc32)cc1Cl,6,18µM*,10,10,-50*
OC(CN1CCN(Cc2ccccc2)CC1)c1ccccc1 (configuration not stated),6,-16%,11,30,1
CC(=O)C1C(c2ccc(F)cc2)NC(=O)NC1(O)C(F)(F)F (configuration not stated),7,-15%,0,7,0
Cc1ccc(CSc2nnnn2C)cc1,-98*,-3%,2,-17,4
CCCCc1nc2c(c3c1C[C@H](C)OC3)CN(C(=O)Cc1cccs1)CC2,/,/,/,/,1
CC(=O)c1ccc(NC2=C(N3CCOCC3)C(=O)c3ccccc3C2=O)cc1,2,?,3,-8,-30*
Cc1cc(Br)ccc1OCCCCN1CCCCC1,-89*,-10%,-30,7,0
O=C(c1ccc(C(F)(F)F)cc1)C1CCCN(C(=O)c2cnccn2)C1 (configuration not stated),8,-14%,3,7,3
SMILES,KCNH2 3.1 inh,USP1 inh,KCNH2 WT inh,Giardia killer,Coupling enz
CC1CCCN(CCCOc2ccc(Br)cc2Cl)C1 (configuration not stated),-105*,-15%,33,-23,-2
Cc1c(S(=O)(=O)NCCc2ccccc2)c(=O)n(C)c(=O)n1C,-5,-21%,-100*,-3,3
N#C/C(=C\c1ccc(O)cc1)C(=O)NCc1ccccc1,15,-14%,-6,18,13
Cc1ccc(C)c2[nH]c(=O)c(C(c3nnnn3CCc3ccccc3)N3CCOCC3)cc12 (configuration not stated),9,-5%,-3,7,0
CC(C)(C)C(=O)c1sc2nc(-c3cccs3)cc(C(F)(F)F)c2c1N,-13,1.3µM*,-18,2,0
NS(=O)(=O)c1ccc(NC(=O)CN2CCN(S(=O)(=O)/C=C/c3ccccc3)CC2)cc1,-3,-15%,18,-4,2
OCCC1CN(CC(c2ccccc2)c2ccccc2)CCN1C1CCCC1 (configuration not stated),-75*,-14%,2,15,0
CCOC(=O)C1(CCOc2ccccc2)CCN(Cc2ccncc2)CC1,5,-12%,10,-8,-1
CC(=O)N[C@@H](CC(C)C)C(=O)N[C@@H](CCCNC(=N)N)C(=O)N[C@@H](Cc1cnc[nH]1)C(=O)N[C@@H](Cc1ccc(O)cc1)C(=O)N[C@@H](CC(C)C)C(=O)N[C@@H](CC(N)=O)C(=O)N[C@@H](CC(C)C)C(=O)N[C@@H](CC(C)C)C(=O)N[C@H](C(=O)N[C@@H](CCCNC(=N)N)C(=O)N[C@@H](CCC(N)=O)C(=O)N[C@@H](CCCNC(=N)N)C(=O)N[C@@H](Cc1ccc(O)cc1)C(N)=O)[C@@H](C)O,/,/,/,/,0
COc1ccc2cc(C#N)c(SCC(=O)OCc3ccccc3)nc2c1,/,/,/,15,/
CCOC(=O)c1ccc(NC2=CC(=O)C(=O)c3ccccc32)cc1,12,7.9µM*,-6,-12,/
OCC1(Cc2ccccc2)CCN(C2CCN(c3ccc(F)c(F)c3)CC2)CC1,-91*,-15%,-31,-8,10
Cc1cccc(CC2S/C(=N/N=C/c3ccco3)N(c3ccccc3)C2=O)c1 (configuration not stated),-104*,-2%,-8,3,-1
COc1ccccc1NC(=O)c1ccccc1N(Cc1ccccc1)S(C)(=O)=O,14,-21%,-215*,-20,0
c1ccc(OCCOCCN2CCN(C(c3ccccc3)c3ccccc3)CC2)cc1,-86*,-2%,-78*,-15,2
CCC(=O)N1CCc2cc(Br)cc(S(=O)(=O)N3CCCC(C(=O)Nc4cc(C)ccc4OC)C3)c21 (configuration not stated),/,-23%,/,/,/
Cc1ccccc1C(=O)N1CCN(c2ccc(NC(=O)c3ccc([N+](=O)[O-])o3)cc2)CC1,-19,-15%,1,-91*,0
COc1ccc(NC(=O)CSc2nc3c(c(=O)n2-c2ccccc2OC)SCC3)cc1,-8,-7%,23,15,-4
CCOc1ccc(CNC(=O)Cn2c(=O)c3cccn3c3cccnc32)cc1,/,-13%,/,/,/
O=c1[nH]c2ccccc2nc1/C=C(\O)c1cccs1,-9,16µM*,-10,5,0
Cc1ccc(C(=O)N/C(=C\c2cccs2)C(=O)NCCCN2CCOCC2)cc1,-49,-22%,-117*,27,3
O=C(O)c1ccccc1C(=O)Nc1n[nH]c(=S)s1,25,-14%,17,6,-70*
